Test results reported in PubChem BioAssay.

Experiment: growth of efflux-deficient E. coli DRC39 – strain DRC39, OD650, 48 h, E. coli filamentation inducers, primary screen (AID 1179);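 note: screen aims at cell division blockers that make cells filament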
Details: E. coli DRC39 delta-acrAB growth, higher = more signal, called active from +8 up or from −8 down

z-score, inactive:
C[C@]1(C(=O)NCc2ccccc2)c2ccccc2C(=O)N(Cc2ccc(OC(F)(F)F)cc2)[C@H]1c1ccc(CO)cc1 0.806
O=C1O[C@@H](c2ccccc2)[C@@H](c2ccccc2)N2[C@@H](c3ccc(O)cc3)[C@]3(C(=O)Nc4ccc(C#CC5=CCCCC5)cc43)[C@@H](C(=O)O)[C@H]12 1.32
O=C(O)[C@@]1(Cc2ccccc2)N=C(c2ccc(OCCCO)cc2)O[C@H]1c1ccccc1 1.34
NC(=O)NCC#Cc1ccc2c(c1)[C@]1(C(=O)N2)[C@H](C(=O)N2CCCCCCC2)[C@H]2C(=O)O[C@H](c3ccccc3)[C@H](c3ccccc3)N2[C@@H]1c1ccc(OCCO)cc1 -0.318
CC(C)C[C@@H]1NC(=O)[C@H]2C[C@@H](C(=O)NCCCCCNC(=O)CS)[C@@H](c3cccc(OCCO)c3)N2C1=O -0.663
COC(=O)[C@@]1(Cc2ccccc2)[C@H]2c3cc(C(=O)N4CCCC4)n(C)c3C[C@H]2CN1C(=O)c1ccccc1 -0.0676
Cc1ccc(S[C@]2(C(=O)NCC(C)C)CC(=O)N(Cc3ccccc3)[C@@H]2c2ccc(CO)cc2I)cc1 -0.553
COCCOC(=O)N1C(=O)[C@@]2(c3cc(C#CCCO)ccc31)[C@H](c1ccccc1OCCO)N1[C@H](c3ccccc3)[C@H](c3ccccc3)OC(=O)[C@H]1[C@@H]2C(=O)N1CCN(c2ncccn2)CC1 -0.27
CC(c1ccccc1)C(O)C1C=CC2C(=O)NC(=O)C2N1Nc1ccccn1 (centres undefined) 0.226
